# Measurements: PubChem BioAssay (Tox21)
# “And” between values parts separate entries of the source, which are not always exact repeats. Equal entries are not always repeated. Inconclusive results are not listed. Where a call stands in place of a potency, no number is given. The source holds several records for some structures; these can differ, active in one and inactive in another. The source made the active and inactive calls. Unless noted, calls follow the shape of the dose curve; as a rule, active = well fitted curve in the direction sought with a large enough effect in the repeat runs; inconclusive = weak or mixed curves; inactive = no such curve, though single readings can be large; an effect the other way counts as inactive or inconclusive.
# Tests used:
# [1] = qHTS assay for small molecule agonists of the p53 signaling pathway (AID 651631; calls by dose curve; also: nearly all actives have a fitted effect of over 15% in size; also: potency is read from the fitted curve at half-maximal effect)
# In short: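 HCT-116 p53RE-bla reporter line, 16 h compound treatment at 37 °C, then fluorescence after 2 h with B/G FRET substrate.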
# [2] = qHTS assay for small molecules that induce genotoxicity in human embryonic kidney cells expressing luciferase-tagged ATAD5 (AID 651632); also: nearly all actives have a fitted effect of over 15% in size; also: potency is read from the fitted curve at half-maximal effect
# In short: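 Genotoxicity read-out via ATAD5-luciferase: HEK293T cells, 16 hr compound incubation at 37C, Amplite detection.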
# [3] = qHTS assay for small molecule agonists of the p53 signaling pathway - cell viability (AID 651633; calls by dose curve; also: nearly all actives have a fitted effect of over 30% in size; also: potency is read from the fitted curve at half-maximal effect)
# In short: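 p53RE-bla cells, seeded at 4,000 per well and rested 5 h at 37 C/5% CO2, received compounds in DMSO for 16 h at 37 C. CellTiter-Glo was then added, and luminescence was read after 30 min at room temperature to gauge cytotoxicity.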
# [4] = qHTS assay for small molecule disruptors of the mitochondrial membrane potential - cell viability (AID 720634; calls by dose curve; also: nearly all actives have a fitted effect of over 20% in size; also: potency is read from the fitted curve at half-maximal effect)
# In short: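 Human hepatoma HepG2 cells were treated for 1 hr with test chemicals, then given m-MPI dye and CellTiter-Glo. Cell viability reflects luminescence proportional to cellular ATP.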
# [5] = qHTS assay for small molecule disruptors of the mitochondrial membrane potential (AID 720635); also: potency is read from the fitted curve at half-maximal effect
# In short: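 HepG2 cells (2,000/well) attached overnight at 37C, then took compound for 1 hr at 37C, 5% CO2. Mito-MPS dye was added for 30 min; fluorescence was read at 490/535 nm (monomers) and 540/590 nm (aggregates).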
# [6] = qHTS assay to test for compound auto fluorescence at 590 nm (red) in HepG2 cells (AID 720674)
# In short: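 Rose Bengal sodium served as the red fluorophore standard. HepG2 monolayers (overnight attachment, MEM with 10% FBS) were exposed to test compounds for 1 hr at 37 C and read at Ex 540/Em 590 nm.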
# [7] = qHTS assay to test for compound auto fluorescence at 535 nm (green) in HepG2 cells (AID 720675)
# [8] = qHTS assay to test for compound auto fluorescence at 460 nm (blue) in HEK293 cells (AID 720678)
# In short: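 Blue read-out at excitation 405 nm and emission 460 nm follows overnight compound exposure of HEK293 cells at 37C in 5% CO2. Activity is given as auto fluorescence equivalency to triamterene.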
# [9] = qHTS assay to test for compound auto fluorescence at 590 nm (red) in HEK293 cells (AID 720679)
# In short: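 Red channel, Ex/Em 540/590nm; signal expressed as equivalency to Rose Bengal sodium. HEK293, 2,000 cells/well, 10% dialyzed FBS; 23 nL compound pinned after 4-5 hr attachment; overnight 37C/5% CO2 before reading.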
# [10] = qHTS assay for small molecules that induce genotoxicity in human embryonic kidney cells expressing luciferase-tagged ATAD5 - cell viability (AID 651634; calls by dose curve; also: nearly all actives have a fitted effect of over 25% in size; also: potency is read from the fitted curve at half-maximal effect)
# In short: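 Live-cell protease activity (CellTiter-Fluor, fluorescence) indicates viability. HEK293T cells with luciferase-tagged ATAD5; 15.5 hr compound treatment at 37C.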
Compound,Potency [1],Potency [2],Potency [3],Potency [4],Potency [5],outcome [6],outcome [7],Potency [8],outcome [9],Potency [10]
O=P(OCCCl)(OCCCl)OCCCl,inactive,inactive,inactive,inactive,inactive,inactive,inactive,inactive,inactive,–
Clc1ccc(C(Cl)(Cl)Cl)cc1,inactive,inactive,inactive,–,inactive,inactive,inactive,inactive,inactive,–
COP(=S)(OC)Oc1ccc(S(=O)(=O)N(C)C)cc1,inactive,inactive,inactive,inactive,–,inactive,inactive,inactive,inactive,–
CC1=C(C(=O)Nc2ccccc2)SCCO1,inactive,–,inactive,inactive,–,inactive,inactive,inactive,inactive,inactive
COc1ccc(O)c(C(C)(C)C)c1,–,inactive,inactive,inactive,30.7 µM (active) and 24.3 µM (active),inactive,inactive,inactive,inactive,inactive
CC(O)CN(CC(C)O)CC(C)O (stereo not drawn),inactive,–,inactive,inactive,inactive,inactive,inactive,inactive,inactive,–
OCCOCCO,–,inactive,inactive,inactive,–,inactive,inactive,inactive,inactive,inactive
Clc1cccc(Cl)c1,–,inactive,inactive,inactive,inactive,inactive,inactive,inactive,inactive,inactive
COP(=S)(OC)Oc1ccc(Sc2ccc(OP(=S)(OC)OC)cc2)cc1,–,inactive,inactive,61.1 µM (active),24.8 µM (active) and 30.6 µM (active),inactive,inactive,inactive,inactive,inactive
O=C1Nc2ccc(Cl)cc2C(c2ccccc2)=NC1O (stereo not drawn),inactive,inactive,inactive,–,–,inactive,inactive,inactive,inactive,inactive
O=NN1CCOCC1,inactive,inactive,inactive,inactive,inactive,inactive,inactive,inactive,inactive,–
CC(C)Nc1ccc(Nc2ccccc2)cc1,26.6 µM (active) and 68.3 µM (active) and 30.6 µM (active),inactive,23.7 µM (active) and inactive,–,21.1 µM (active) and 60.9 µM (active) and 61.1 µM (active),inactive,inactive,inactive,inactive,–
O=C1C(Cl)=C(Cl)C(=O)c2ccccc21,–,inactive,6.88 µM (active) and 21.7 µM (active),13.7 µM (active) and 15.4 µM (active),3.87 µM (active) and 4.86 µM (active),inactive,inactive,–,inactive,inactive
COP(=O)(NC(C)=O)SC (stereo not drawn),inactive,inactive,inactive,–,–,inactive,inactive,inactive,inactive,inactive
COc1ccc(CO)cc1,inactive,–,inactive,inactive,inactive,inactive,inactive,inactive,inactive,inactive
Cc1ccc(N=CN(C)C=Nc2ccc(C)cc2C)c(C)c1,inactive,inactive,inactive and 54.7 µM (active),–,inactive,inactive,inactive,inactive,inactive,–
COc1ccc(C=O)cc1OC,inactive,inactive,inactive,inactive,–,inactive,inactive,inactive,inactive,–
CCOP(=S)(OCC)OP(=S)(OCC)OCC,inactive,–,inactive,–,–,inactive,inactive,inactive,inactive,–
CCN(CC)C(=O)C(C)Oc1cccc2ccccc12 (stereo not drawn),inactive,inactive,inactive,inactive,inactive,inactive,inactive,inactive,inactive,–
C[N+](C)(C)CC(=O)[O-],–,inactive,inactive,–,inactive,inactive,inactive,inactive,inactive,inactive
N#CC(c1ccccc1)c1ccccc1,inactive,inactive,inactive,–,7.69 µM (active),inactive,inactive,inactive,inactive,–
CCOC(=O)c1ccccc1N,–,inactive,inactive,inactive,inactive,inactive,inactive,inactive,inactive,inactive
CCCCCCCCCCCCCl,inactive,inactive,inactive,inactive,inactive,inactive,inactive,inactive,inactive,–
[CH3][Sn]([Cl])([Cl])[Cl],inactive,inactive,inactive,inactive,inactive,inactive,inactive,inactive,inactive,–
O=NN(c1ccccc1)c1ccccc1,inactive,inactive,inactive,–,inactive,inactive,inactive,inactive,inactive,–
Cc1cccc(N=Nc2ccc(N(C)C)cc2)c1,–,986 nM (active) and 1.93 µM (active),inactive,19.7 µM (active) and 21.7 µM (active),24.8 µM (active) and 27.3 µM (active),inactive,inactive,inactive,inactive,35 µM (active) and 27.3 µM (active)
NN=C(N)N,–,inactive,inactive,inactive,inactive,inactive,inactive,inactive,inactive,inactive
O=[N+]([O-])c1ccc(Nc2ccccc2)cc1,–,inactive,inactive,61.1 µM (active),7.75 µM (active) and 2.73 µM (active),inactive,inactive,inactive,inactive,54.5 µM (active)

Compound,Potency [1],Potency [2],Potency [3],Potency [4],Potency [5],outcome [6],outcome [7],Potency [8],outcome [9],Potency [10]
[Cl-].[Cl-].[Cl-].[Fe+3],–,–,–,–,–,inactive,inactive,inactive,inactive,inactive
Nc1ccc([N+](=O)[O-])cc1N,–,inactive,inactive,–,30.6 µM (active),inactive,inactive,inactive,inactive,54.4 µM (active)
Oc1ccc(Cl)cc1Cc1ccccc1,–,inactive,55.1 µM (active),–,5.96 µM (active) and 2.43 µM (active) and 1.55 µM (active),inactive,inactive,inactive,inactive,–
CC(C)=CC1C(C(=O)OCc2cccc(Oc3ccccc3)c2)C1(C)C (stereo not drawn),–,inactive,inactive,inactive,inactive,inactive,inactive,inactive,inactive,–
CCOP(=S)(OCC)SCn1c(=O)oc2cc(Cl)ccc21,–,inactive,inactive,–,29.3 µM (active) and 27.3 µM (active),inactive,inactive,inactive,inactive,–
CC(C)=CC1C(C(=O)OCN2C(=O)C3=C(CCCC3)C2=O)C1(C)C (stereo not drawn),–,inactive,inactive,–,29.8 µM (active) and 54.5 µM (active),inactive,inactive,inactive,inactive,inactive
O=S(=O)(O)C(F)(F)C(F)(F)C(F)(F)C(F)(F)C(F)(F)C(F)(F)C(F)(F)C(F)(F)F,–,inactive,inactive and 48.6 µM (active),–,–,inactive,inactive,inactive,inactive,inactive
CNC(=O)CSP(=S)(OC)OC,–,inactive,inactive,–,inactive,inactive,inactive,inactive,inactive,–
CC1(C)Cc2cccc(O)c2O1,–,inactive,inactive,inactive,inactive,inactive,inactive,inactive,inactive,–
CN(C)c1nc(=O)n(C2CCCCC2)c(=O)n1C,–,inactive,inactive,–,inactive,inactive,inactive,inactive,inactive,inactive
CCC[CH2][Sn]([Cl])([Cl])[CH2]CCC,–,inactive,2.2 µM (active) and 969 nM (active),–,–,inactive,inactive,inactive,inactive,694 nM (active) and 34.4 nM (active)
CCCCCCCC[N+](C)(CCCCCCCC)CCCCCCCC,–,inactive,10.8 µM (active) and 24.4 µM (active) and 24.3 µM (active),27.3 µM (active) and 54.5 µM (active),1.72 µM (active) and 770 nM (active) and 2.43 µM (active),inactive,inactive,inactive,inactive,–
CC(C)(c1ccccc1)c1ccc(O)c(C(C)(C)c2ccccc2)c1,–,inactive,13.6 µM (active) and 30.6 µM (active),–,1.52 µM (active) and 2.43 µM (active),inactive,inactive,inactive,inactive,–
Cl,–,–,–,–,–,inactive,inactive,inactive,inactive,inactive
CCCCCCCCCC(CC)c1ccc(S(=O)(=O)O)cc1 (stereo not drawn),–,inactive,–,inactive and 68.6 µM (active),61.1 µM (active),inactive,inactive,inactive,inactive,–
Nc1ncn[nH]1,–,inactive,inactive,–,inactive,inactive,inactive,inactive,inactive,inactive
CC(C)(O)C(=O)Nc1ccc([N+](=O)[O-])c(C(F)(F)F)c1,–,inactive,inactive,–,15.7 µM (active) and 17.8 µM (active),inactive,inactive,inactive,inactive,–
CCC1(c2ccc(N)cc2)CCC(=O)NC1=O (stereo not drawn),–,inactive,inactive,–,inactive,inactive,inactive,inactive,inactive,–
CCNCC,–,inactive,inactive,inactive,inactive,inactive,inactive,inactive,inactive,–
Clc1ccccc1-c1nnc(-c2ccccc2Cl)nn1,–,30.4 µM (active),–,–,–,inactive,inactive,inactive,inactive,inactive
C=CC(=O)OCC(CC)(COC(=O)C=C)COC(=O)C=C,–,7.04 µM (active),35.3 µM (active),inactive,62.8 µM (active),inactive,inactive,inactive,inactive,–
C=CC(Cl)CCl (stereo not drawn),–,inactive,inactive,–,–,inactive,inactive,inactive,inactive,inactive
CC1CC(=O)O1 (stereo not drawn),–,–,inactive,–,inactive,inactive,inactive,inactive,inactive,inactive
CCC(=O)Nc1ccc(Cl)c(Cl)c1,–,–,inactive,–,31.3 µM (active) and 30.6 µM (active),inactive,inactive,inactive,inactive,–
CSc1nc(NC(C)C)nc(NC(C)C)n1,–,inactive,inactive,–,–,inactive,inactive,inactive,inactive,inactive
CCC[CH2][Sn]([Cl])([CH2]CCC)[CH2]CCC,–,inactive,687 nM (active) and 1.22 µM (active),–,61.3 nM (active) and 122 nM (active),inactive,inactive,inactive,inactive,–
O=[N+]([O-])/N=C1\NCCN1Cc1ccc(Cl)nc1,–,inactive,inactive,inactive,inactive,inactive,inactive,inactive,inactive,–
